ALDH1A1 block – qHTS Assay for Inhibitors of Aldehyde Dehydrogenase 1 (ALDH1A1); Purified ALDH1A1, NADH fluorescence, propionaldehyde substrate; Potency, µM (doses to about 75.3 µM), without a hit: at the highest dose activity, negative = inhibition, most hits filed as inhibitors; 220,000 compounds, 7.3% hits; AID 1030, 2008; active = well fitted inhibition curve with a large enough effect, not every such curve was filed as active; inconclusive = small, poorly fitted or top-dose-only effect, or another doubt; inactive = no such curve, though single readings can be large or run the other way;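 also: potency is read from the fitted curve at half-maximal effect; plate controls were no enzyme wells and a reference inhibitor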
Target sequence (P00352 whole entry, looked up): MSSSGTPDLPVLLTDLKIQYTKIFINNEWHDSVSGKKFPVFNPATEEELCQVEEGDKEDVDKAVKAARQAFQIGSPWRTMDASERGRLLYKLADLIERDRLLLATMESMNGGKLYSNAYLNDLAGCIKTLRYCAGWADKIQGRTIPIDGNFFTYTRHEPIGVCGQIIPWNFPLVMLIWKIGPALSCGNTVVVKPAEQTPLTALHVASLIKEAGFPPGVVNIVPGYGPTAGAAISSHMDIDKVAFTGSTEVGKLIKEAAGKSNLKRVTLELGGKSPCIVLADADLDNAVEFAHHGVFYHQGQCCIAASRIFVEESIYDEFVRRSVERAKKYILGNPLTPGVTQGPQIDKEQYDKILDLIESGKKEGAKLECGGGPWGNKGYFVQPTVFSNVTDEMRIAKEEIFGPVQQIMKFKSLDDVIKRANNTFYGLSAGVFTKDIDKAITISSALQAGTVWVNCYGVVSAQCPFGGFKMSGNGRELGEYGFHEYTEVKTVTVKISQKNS
LMNA splice mod – qHTS Assay for Modulators of Lamin A Splicing; 200,000 compounds, 0.01% hits; HeLa LMNA splicing GFP/RFP minigene ratio, 48 h; AID 1487, 2009; Potency, µM (highest dose often 46.1 µM), for inactives: at the highest dose ratio change, negative = inhibition, usual class: inhibitors; active = well fitted inhibition curve with a large enough effect in the signal ratio, with a control signal flat, not every such curve was filed as active; inconclusive = small, poorly fitted or top-dose-only effect, or effect the other way, or a change in a side signal; the % refers to the signal ratio; also: potency is read from the fitted curve at half-maximal effect; % is scaled to controls: 0 for no effect and ±100 for the full control effect
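S3 HeLa stable clones carrying a lamin A-EGFP splicing minigene plus DsRed2 were seeded at 600 cells/well in Opti-MEM with 2% FBS, pin-dosed and incubated 48 h at 37°C. Acumen cytometry (488 nm) gave the GFP/RFP total-intensity ratio.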
G9a block – qHTS Assay for Inhibitors of Histone Lysine Methyltransferase G9a; Histone-lysine N-methyltransferase EHMT2 (Homo sapiens), Q96KQ7; G9a H3K9 monomethylation, AlphaScreen, 2 h; Potency, µM (series often up to 102 µM), inactives show top-dose activity, negative = inhibition, most hits filed as inhibitors; 350,000 compounds, 8.8% hits; also: potency is read from the fitted curve at half-maximal effect; % is scaled to controls: 0 for no effect and ±100 for the full control effect; nearly all actives have a fitted effect of over 75% in size
Target sequence (Q96KQ7 913-1193 limits assumed): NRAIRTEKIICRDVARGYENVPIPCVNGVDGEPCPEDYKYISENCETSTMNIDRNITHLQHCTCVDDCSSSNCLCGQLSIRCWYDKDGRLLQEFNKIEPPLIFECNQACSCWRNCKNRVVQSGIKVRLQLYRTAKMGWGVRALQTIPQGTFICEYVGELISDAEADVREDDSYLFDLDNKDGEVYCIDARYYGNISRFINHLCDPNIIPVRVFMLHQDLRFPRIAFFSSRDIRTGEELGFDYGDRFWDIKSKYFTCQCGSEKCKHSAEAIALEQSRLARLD
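AlphaScreen read-out: biotin-H3K9 peptide (500 nM) methylation by 20 nM enzyme with 20 uM SAM, 2 h at room temperature after 15 min compound preincubation; anti-monomethyl H3K9 antibody plus donor/acceptor beads, 10 min dark.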
miR-21 reporter – qHTS Assay for Modulators of miRNAs and/orActivators of miR-21. HeLa miR-21 FLuc reporter, luciferase, 48 h. Potency, µM (highest dose often 38.3 µM), inactives show at the highest dose activity change, positive = activation, most hits filed as activators. 340,000 tested, under 10 active;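 also: % of control where 0% means no effect; miR-21 action dims this reporter so a rising signal means less miR-21 action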
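Compounds were titrated across several concentrations (up to approximately 40 uM) and incubated 48 hours with HeLa miR-21-FLuc reporter cells (miR-21 target sequence downstream of FLuc, endogenous miR-21). Readout was firefly luciferase luminescence after lytic detection reagent.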
JMJD2E inh – qHTS Assay for Inhibitors of Human Jumonji Domain Containing 2E (JMJD2E) | JMJD2E catalytic domain, FDH-coupled NADH fluorescence (FDH is formaldehyde dehydrogenase) | Potency, µM (doses to about 57.1 µM), for inactives: at the top dose activity change, negative = inhibition, usual class: inhibitors | 230,000 compounds, 1.6% hits | AID 2147, 2009; active = well fitted inhibition curve with a large enough effect, not every such curve was filed as active; inconclusive = small, poorly fitted or top-dose-only effect, or another doubt; inactive = no such curve, though single readings can be large or run the other way;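 also: potency is read from the fitted curve at half-maximal effect; 0% = wells with enzyme and -100% = buffer wells without enzyme; nearly all actives have a fitted effect of over 50% in size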
Sfp inh – qHTS Assay for Inhibitors of Bacillus subtilis Sfp phosphopantetheinyl transferase (PPTase) | 4'-phosphopantetheinyl transferase ffp (Bacillus subtilis), Q9F4F7 | Biochemical Sfp PPTase activity, qHTS | Potency, µM, for the others: largest response in the series, negative = inhibition, most hits filed as inhibitors | 310,000 compounds, 3.5% hits;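 also: the enzyme is Sfp with the accession as filed and its product quenches rhodamine fluorescence; potency is read from the fitted curve at half-maximal effect; 0% = enzyme reaction without inhibitor and -100% = no enzyme wells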
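After 15 min at room temperature with compound, 15 nM Sfp received 5 uM rhodamine-CoA plus 12.5 uM BHQ-2-ybbR (50 mM Hepes pH 7.6, 10 mM MgCl2). Rate came from the fluorescence difference over 30 min, ex 525/em 598 nm.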
* marks the source's active call; other numbers are inactive results; ? = inconclusive; nt = not tested or not shown; [ ] = another dose, or the depositor's remark. Compounds with a hit are over-represented: about 13% of the library has one in this group of screens. Unless noted, calls follow the shape of the dose curve; as a rule, active = well fitted curve in the direction sought with a large enough effect; inconclusive = small, poorly fitted or top-dose-only effect, or another doubt; inactive = no such curve, though single readings can be large; an effect the other way counts as inactive or inconclusive.

SMILES	ALDH1A1 block	LMNA splice mod	G9a block	miR-21 reporter	JMJD2E inh	Sfp inh
O=C(OCC(=O)N1CCCc2ccccc21)c1cncc(Br)c1	-20%	-2%	6%	-1%	-4%	71µM*
CCOC(=O)c1cc(C#N)c(N2CCN(C(=O)c3ccccc3)CC2)nc1C(F)(F)F	13µM*	nt	nt	2%	-26%	-13%
O=Cc1ccc(-c2cccc(C(=O)O)c2)o1	60%	-8%[46 µM]	50µM*	-20%	?	?
CCOC(=O)N1CCN(c2ccc(S(=O)(=O)N3CCC(C)CC3)cc2[N+](=O)[O-])CC1	nt	nt	2%[2.33 µM]	nt	nt	nt
Cc1cc(Br)ccc1OCCN1CCCC1	nt	nt	nt	-7%	nt	-25%
CN(C)c1ccc(-c2cncnc2Nc2ccccc2)cc1	25µM*	?	1%[0.501 µM]	nt	nt	1%
Cc1cc(/C=N/n2cnnc2)c(C)n1-c1ccc(OCc2ccc(Cl)cc2Cl)cc1	?	?	16%[12.7 µM]	30%	?	35µM*
O=C(Nn1cnnc1)c1cc(Cl)cc(Cl)c1	nt	nt	-3%[2.33 µM]	1%	nt	7%
O=C(O)Cc1c[nH]c2cccc(O)c12	?	nt	-33%[12.7 µM]	0%	?	?
O=c1[nH]c2cc3c(cc2cc1CN(Cc1cccs1)Cc1nnnn1Cc1ccco1)OCCO3	?	8%	?	-20%	?	20µM*
COc1ccc(C(C)NS(=O)(=O)Cc2ccccc2)cc1 (stereo unspecified)	nt	nt	50µM*	-8%	nt	2%
C=CCNC(=S)N1CCN(C2CCCCC2)CC1	nt	nt	7%	3%	0%	11%
Nn1c(SCc2cn3ccccc3n2)nnc1-c1ccncc1	16%	1%[46 µM]	-1%	3%	-6%	6%
O=C(Nc1cccc(C(F)(F)F)c1)N1CCC(CN2CCCCCC2)CC1	nt	9%[46 µM]	?	-3%	nt	nt
O=C(NCc1n[nH]c(=S)n1-c1ccc(Cl)c(Cl)c1)c1cccs1	7%	nt	?	4%	-12%	89µM*
Cc1ccccc1CSCC(=O)c1c(N)n(CC(C)C)c(=O)n(C)c1=O	28µM*	-17%	?	0%	-5%	-1%
Cc1nn(C)cc1-c1n[nH]c(=S)n1-c1ccc(F)cc1	-8%	8%	10µM*	1%	-3%	-8%
[O-][n+]1c2ccccc2[n+]([O-])c2cc(O)ccc21	nt	nt	1.4µM*	-1%	nt	?
CC(C)Oc1cccc(C(=O)NC(=S)Nc2ccc(N3CCN(C)CC3)cc2)c1	?	-22%[46 µM]	nt	-15%	-14%	71µM*
Brc1ccc2nc(-c3cccs3)c(NCC3CCCO3)n2c1 (stereo unspecified)	7.9µM*	?	nt	-35%	?	-29%
CCOc1cc(/C=N/O)ccc1OS(=O)(=O)c1ccc(C)cc1	?	21%	-23%	-6%	0%	3%
CCN(CC)Cc1cc(O)c(CN(CC)CC)cc1O	?	-9%[46 µM]	1.3µM*	-1%	?	10µM*
CCOc1ccccc1CNC(=O)CN1C(=O)CCCc2ccccc21	nt	?	6%[59 µM]	4%	nt	nt
Cc1ccc(-c2cc(C(=O)NC3=NCCS3)c3cc(Br)ccc3n2)o1	0.11µM*	?	?	1%	8.9µM*	-92%
Oc1ccccc1-c1n[nH]c(=S)n1Cc1ccco1	-4%	-5%	?	-2%	-15%	-2%
SMILES	ALDH1A1 block	LMNA splice mod	G9a block	miR-21 reporter	JMJD2E inh	Sfp inh
C/C(N)=C(/C#N)C(=O)CSc1nnc(NC(C)C)s1	1%	0%	50µM*	-35%	5%	4%
N#CCn1c(CN2CCCC2)nc2ccccc2c1=O	nt	nt	9%	-4%	nt	20%
COc1cccc(Oc2nc3c(c(=O)n(Cc4ccccc4Cl)c(=O)n3C)n2C)c1	nt	nt	-5%[59 µM]	-8%	nt	nt
COc1ccc(OC)c(S(=O)(=O)N(C(C)=O)c2ccc3oc(=O)sc3c2)c1	?	nt	35µM*	1%	-10%	45µM*
CC(C)(C)C(=O)COc1ccccc1[N+](=O)[O-]	20µM*	?	-30%	4%	4%	18%
N#C/C(=C\c1c(N2CCOCC2)nc2ccccn2c1=O)S(=O)(=O)c1ccccc1	13µM*	-2%	nt	-2%	-10%	0%
COc1ccc(-n2c(C)nc3cc(C(=O)NCc4ccc5c(c4)OCO5)ccc32)cc1	7%	1%	-21%	-2%	0%	-14%
Cc1c(Br)c(-c2n[nH]c(=S)n2Cc2ccco2)nn1C	?	-4%	10µM*	-13%	1%	-13%
Cc1ccc(N2CCN(c3nc4ccc(C(=O)c5ccccc5)cc4n4cnnc34)CC2)c(C)c1	nt	nt	-27%[59 µM]	0%	nt	nt
C/C(=N\n1cnnc1)c1ccccc1	6%	19%[46 µM]	14%	0%	-9%	1%
O=C(O)c1ccc(N2C(=O)CC(N3CCN(c4cccc(C(F)(F)F)c4)CC3)C2=O)cc1 (stereo unspecified)	nt	nt	40µM*	-4%	nt	12%
O=C(COc1ccccc1)NCCc1csc(-c2ccc(Cl)cc2)n1	nt	?	8%[59 µM]	-6%	nt	nt
Cc1cc(C)c(NC(=O)Cn2c(=O)n(CC3CCCO3)c(=O)c3ccccc32)c(C)c1 (stereo unspecified)	nt	nt	3%[59 µM]	3%	nt	nt
CCC[C@@H]1C[C@@]1(CCC)C(NP(=O)(c1ccccc1)c1ccccc1)c1ccc(Cl)cc1 (stereo partly specified)	-14%	nt	nt	nt	25µM*	-3%
COc1cc([N+](=O)[O-])ccc1NC(=O)CSc1nc2ccccc2n1-c1ccccc1	10µM*	-5%	?	0%	0%	-8%
CO/N=C\c1ccc(C(=O)N2[C@H](c3ccc(C)cc3)[C@@H](C)CC[C@H]2C(=O)OC)cc1	5%[13.5 µM]	nt	nt	nt	nt	15%
O=C(COc1ccc(Cl)cc1[N+](=O)[O-])NC1CCCCC1	?	?	-51%	-23%	4%	11%
Cc1ccc(S(=O)(=O)N2CCN(c3ccccc3)CC2)cc1C(=O)NC1CCCCC1	nt	nt	36%	7%	nt	9%
O=C(CN1CCN(CC(=O)Nc2ccc(-c3ccccc3)cc2)CC1)Nc1ccc(F)cc1	nt	nt	35µM*	9%	nt	-5%
CCC(=O)N1CCc2cc(S(=O)(=O)NC(C(=O)NCc3ccc(OC)cc3)C(C)C)ccc21 (stereo unspecified)	nt	nt	9%[59 µM]	6%	nt	nt
O=C(NC(=S)NNC(=O)c1ccco1)c1ccc(F)cc1	nt	nt	13µM*	0%	nt	-12%

Bioassay records: PubChem, National Center for Advancing Translational Sciences (NCATS)
